The campaign covered roughly 5,500 compounds. About 2,000 (36%) were called active. Inconclusive results (about 18%) are left out. Cut-off read from the data, not from the text of the source: active = normalized growth mostly below about 0.91 (no sharp cut-off); inconclusive = no clear call, values can overlap the other calls; inactive = mostly above about 0.92. The list shows a part of the results.
Experiment: chemical genetic growth profiling, strain panel (AID 1159580);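 note: tested at 20 µM; growth read once vehicle control cultures reached saturation at 30 °C; 1 = growth at the plate median or of vehicle wells; lower values mean less growth of the strain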
Details: growth OD
[1] = S. cerevisiae deletion strains, locus YAL013W, strain DEP1, hits give low values
[2] = S. cerevisiae deletion strains, locus YBR229C, strain ROT2, hits give low values
[3] = S. cerevisiae deletion strains, locus YDL101C, strain DUN1, hits give low values
[4] = S. cerevisiae deletion strains, locus YDL134C, strain PPH21, hits give low values
[5] = S. cerevisiae deletion strains, locus YDR150W, strain NUM1, hits give low values
[6] = S. cerevisiae deletion strains, locus YEL061C, strain CIN8, hits give low values
[7] = S. cerevisiae deletion strains, locus YGR078C, strain PAC10, hits give low values
[8] = S. cerevisiae deletion strains, locus YGR229C, strain SMI1, hits give low values
[9] = S. cerevisiae deletion strains, locus YHR030C, strain SLT2, hits give low values
[10] = S. cerevisiae deletion strains, locus YHR087W, strain rtc3, hits give low values
[11] = S. cerevisiae deletion strains, locus YJR043C, strain POL32, hits give low values
[12] = S. cerevisiae deletion strains, locus YJR075W, strain HOC1, hits give low values
[13] = S. cerevisiae deletion strains, locus YKL190W, strain CNB1, hits give low values
[14] = S. cerevisiae deletion strains, locus YLR039C, strain RIC1, hits give low values
[15] = S. cerevisiae deletion strains, locus YLR058C, strain SHM2 (second series), hits give low values
[16] = S. cerevisiae deletion strains, locus YLR085C, strain ARP6, hits give low values
[17] = S. cerevisiae deletion strains, locus YLR262C, strain YPT6, hits give low values
[18] = S. cerevisiae deletion strains, locus YML094W, strain GIM5, hits give low values
[19] = S. cerevisiae deletion strains, locus YMR219W, strain ESC1, hits give low values
[20] = S. cerevisiae deletion strains, locus YMR263W, strain SAP30, hits give low values
[21] = S. cerevisiae deletion strains, locus YMR307W, strain GAS1, hits give low values
[22] = S. cerevisiae deletion strains, locus YNL153C, strain GIM3, hits give low values
[23] = S. cerevisiae deletion strains, locus YNL298W, strain CLA4 (second series), hits give low values
[24] = S. cerevisiae deletion strains, locus YNL322C, strain KRE1, hits give low values
[25] = S. cerevisiae deletion strains, locus YNR030W, strain Alg12, hits give low values
[26] = S. cerevisiae deletion strains, locus YPL055C, strain LGE1, hits give low values
[27] = S. cerevisiae deletion strains, locus YPL241C, strain CIN2, hits give low values
[28] = S. cerevisiae deletion strains, locus YPR135W, strain CTF4, hits give low values
[29] = S. cerevisiae strains, strain wild type, hits give low values
[30] = S. cerevisiae deletion strains, locus YJL187C, strain SWE1, hits give low values
[31] = S. cerevisiae deletion strains, locus YOL006C, strain TOP1, hits give low values
[32] = S. cerevisiae deletion strains, locus YNL128W, strain TEP1, hits give low values

Measured: normalized growth

CCOC(=O)c1sc(S(C)(=O)=O)c2c1CCCC2O (centres undefined)
inactive: [1] 1.02 | [2] 1 | [3] 0.995 | [4] 1.01 | [5] 0.95 | [6] 1.02 | [7] 1 | [8] 1 | [9] 1.03 | [10] 0.995 | [11] 0.98 | [12] 1.01 | [13] 1 | [14] 1.05 | [15] 1.01 | [16] 1.08 | [17] 1.04 | [18] 1.03 | [19] 1.01 | [20] 1.04 | [21] 1.08 | [22] 1 | [23] 1.03 | [24] 1.02 | [25] 1.03 | [26] 0.952 | [27] 1.02 | [28] 1.05 | [29] 1.01

CCOC(=O)c1sc(SC(C)C)c2c1CCCC2=O
active: [4] 0.82 | [6] 0.795 | [9] 0.53 | [30] 0.851 | [14] 0.785 | [16] 0.646 | [23] 0.835 | [25] 0.884 | [27] 0.801
inactive: [1] 0.979 | [2] 0.969 | [3] 0.973 | [5] 1.06 | [7] 0.982 | [10] 0.978 | [11] 1.02 | [12] 0.93 | [15] 0.974 | [17] 0.864 | [18] 0.911 | [19] 0.969 | [20] 1.03 | [22] 0.978 | [24] 0.97 | [31] 0.738 | [26] 1.04 | [28] 0.762 | [29] 0.951

Cn1[nH]c(=O)cc1C(=O)NN
inactive: [1] 1 | [2] 1.02 | [3] 1 | [4] 0.996 | [5] 1.01 | [6] 1.03 | [7] 1 | [9] 1.11 | [10] 1 | [30] 0.998 | [11] 1.01 | [12] 0.992 | [14] 0.998 | [15] 0.985 | [16] 0.978 | [17] 1.11 | [18] 0.99 | [19] 1 | [20] 0.991 | [21] 0.899 | [32] 0.981 | [22] 1.05 | [23] 1.03 | [24] 0.995 | [25] 1.01 | [26] 0.995 | [27] 0.992 | [28] 1.12 | [29] 0.986

COC(=O)C1OC(=O)C2OC23C1(C)CCC1C2(C)C(OC(C)=O)CC(OC(C)=O)C(C)(C)C2CC(=O)C13C (centres undefined)
inactive: [1] 1.02 | S. cerevisiae deletion strains, locus YBR021W, strain FUR4, hits give low values 0.914 | [2] 1 | S. cerevisiae deletion strains, locus YCL029C, strain bik1, hits give low values 0.987 | S. cerevisiae deletion strains, locus YDL035C, strain GPR1, hits give low values 1 | S. cerevisiae deletion strains, locus YDL074C, strain BRE1, hits give low values 1.03 | [3] 0.997 | [4] 0.998 | S. cerevisiae deletion strains, locus YDL185W, strain tfp1, hits give low values 0.962 | S. cerevisiae deletion strains, locus YDL192W, strain arf1, hits give low values 0.988 | S. cerevisiae deletion strains, locus YDR101C, strain arx1, hits give low values 0.999 | [5] 0.969 | S. cerevisiae deletion strains, locus YDR162C, strain NBP2, hits give low values 1.01 | S. cerevisiae deletion strains, locus YDR318W, strain mcm21, hits give low values 0.988 | S. cerevisiae deletion strains, locus YDR388W, hits give low values 1 | S. cerevisiae deletion strains, locus YDR502C, strain sam2, hits give low values 0.996 | [6] 1 | S. cerevisiae deletion strains, locus YER110C, hits give low values 0.985 | S. cerevisiae deletion strains, locus YER155C, strain BEM2, hits give low values 0.929 | S. cerevisiae deletion strains, locus YER167W, strain BCK2, hits give low values 0.984 | S. cerevisiae deletion strains, locus YGL078C, strain dbp3, hits give low values 0.979 | S. cerevisiae deletion strains, locus YGL086W, strain mad1, hits give low values 0.982 | S. cerevisiae deletion strains, locus YGL248W, strain PDE1, hits give low values 0.983 | [7] 1 | S. cerevisiae deletion strains, locus YGR135W, strain pre9, hits give low values 0.997 | [8] 1 | S. cerevisiae deletion strains, locus YGR252W, strain gcn5, hits give low values 1.01 | [9] 0.997 | S. cerevisiae deletion strains, locus YHR079C, strain IRE1 (second series), hits give low values 0.998 | S. cerevisiae deletion strains, locus YHR094C, strain hxt1, hits give low values 0.972 | S. cerevisiae deletion strains, locus YHR129C, strain ARP1, hits give low values 1 | S. cerevisiae deletion strains, locus YHR200W, strain rpn10, hits give low values 0.985 | S. cerevisiae deletion strains, locus YIL066C, strain RNR3, hits give low values 1 | S. cerevisiae deletion strains, locus YIL073C, strain SPO22, hits give low values 0.883 | S. cerevisiae deletion strains, locus YIL125W, strain kgd1, hits give low values 1 | S. cerevisiae deletion strains, locus YIR030C, strain dcg1, hits give low values 0.998 | S. cerevisiae deletion strains, locus YJL095W, strain BCK1, hits give low values 1.05 | S. cerevisiae deletion strains, locus YJL134W, strain LCB3, hits give low values 0.994 | S. cerevisiae deletion strains, locus YJL168C, strain set2, hits give low values 1 | S. cerevisiae deletion strains, locus YJL187C, strain SWE1 (second series), hits give low values 0.996 | [11] 0.984 | [12] 1.01 | S. cerevisiae deletion strains, locus YKL009W, strain mrt4, hits give low values 0.967 | S. cerevisiae deletion strains, locus YKL068W, hits give low values 0.983 | S. cerevisiae deletion strains, locus YKL085W, strain MDH1 (second series), hits give low values 0.984 | S. cerevisiae deletion strains, locus YKL085W, strain MDH1, hits give low values 0.984 | [13] 1 | S. cerevisiae deletion strains, locus YKR001C, strain vps1, hits give low values 0.983 | [14] 0.963 | S. cerevisiae deletion strains, locus YLR058C, strain SHM2, hits give low values 1 | S. cerevisiae deletion strains, locus YLR102C, strain apc9, hits give low values 0.996 | [17] 0.966 | S. cerevisiae deletion strains, locus YLR268W, strain sec22, hits give low values 0.996 | S. cerevisiae deletion strains, locus YLR330W, strain CHS5, hits give low values 0.995 | S. cerevisiae deletion strains, locus YLR342W, strain FKS1 (second series), hits give low values 0.985 | S. cerevisiae deletion strains, locus YLR371W, strain rom2, hits give low values 0.981 | S. cerevisiae deletion strains, locus YLR418C, strain cdc73, hits give low values 1.05 | S. cerevisiae deletion strains, locus YML016C, strain PPZ1, hits give low values 0.997 | S. cerevisiae deletion strains, locus YML032C, strain rad52, hits give low values 0.977 | S. cerevisiae deletion strains, locus YML124C, strain tub3, hits give low values 0.992 | S. cerevisiae deletion strains, locus YMR078C, strain ctf18, hits give low values 0.992 | S. cerevisiae deletion strains, locus YMR223W, strain ubp8, hits give low values 0.974 | [20] 0.994 | [21] 1 | S. cerevisiae deletion strains, locus YNL067W, strain RPL9B, hits give low values 0.994 | [32] 1.02 | [22] 1 | S. cerevisiae deletion strains, locus YNL233W, strain BNI4, hits give low values 1.01 | S. cerevisiae deletion strains, locus YNL250W, strain rad50, hits give low values 0.987 | S. cerevisiae deletion strains, locus YNL271C, strain bni1, hits give low values 0.995 | S. cerevisiae deletion strains, locus YNL298W, strain CLA4, hits give low values 0.985 | S. cerevisiae deletion strains, locus YNL307C, strain MCK1, hits give low values 0.988 | [24] 1.01 | S. cerevisiae deletion strains, locus YNR052C, strain pop2, hits give low values 0.986 | [31] 1.04 | S. cerevisiae deletion strains, locus YOL012C, strain htz1 0.841 | S. cerevisiae deletion strains, locus YOL147C, strain pex11, hits give low values 0.99 | S. cerevisiae deletion strains, locus YOR061W, strain CKA2, hits give low values 1 | S. cerevisiae deletion strains, locus YOR069W, strain VPS5, hits give low values 0.996 | S. cerevisiae deletion strains, locus YOR136W, strain idh2, hits give low values 0.985 | S. cerevisiae deletion strains, locus YOR144C, strain elg1, hits give low values 0.993 | S. cerevisiae deletion strains, locus YOR184W, strain ser1, hits give low values 0.966 | S. cerevisiae deletion strains, locus YOR316C, strain cot1, hits give low values 0.987 | [26] 1 | [27] 0.998 | S. cerevisiae deletion strains, locus YPR119W, strain clb2, hits give low values 0.996 | S. cerevisiae deletion strains, locus YPR141C, strain kar3, hits give low values 0.975 | S. cerevisiae deletion strains, locus YPR163C, strain tif3, hits give low values 0.991 | S. cerevisiae deletion strains, locus YPR167C, strain met16, hits give low values 0.995 | S. cerevisiae deletion strains, strain wtn01, hits give low values 0.997 | [29] 0.983

CCN(CC)C(=O)N[C@H]1C=C2c3cccc4[nH]cc(c34)C[C@H]2N(C)C1
inactive: [1] 1.01 | S. cerevisiae deletion strains, locus YAL040C, strain CLN3, hits give low values 0.999 | S. cerevisiae deletion strains, locus YCL061C, strain MRC1 (second series), hits give low values 1.01 | S. cerevisiae deletion strains, locus YDR363W, strain ESC2, hits give low values 1.03 | S. cerevisiae deletion strains, locus YER002W, strain NOP16, hits give low values 1.01 | [12] 1.02 | [21] 1.01 | S. cerevisiae deletion strains, locus YNL175C, strain NOP13, hits give low values 0.996 | S. cerevisiae deletion strains, locus YNL197C, strain WHI3, hits give low values 1.01 | S. cerevisiae deletion strains, locus YNL224C, strain SQS1, hits give low values 1.02 | [24] 1.01 | S. cerevisiae deletion strains, locus YOR083W, strain WHI5 (second series), hits give low values 0.999 | [26] 0.998 | [27] 1

CCOC(=O)C1=C(N)Oc2ccc(Br)cc2C1C(C#N)C(=O)OCC (centres undefined)
active: [3] 0.884 | [6] 0.648 | [9] 0.293 | [12] 0.88 | [14] 0.386 | [16] 0.379 | [17] 0.46 | [18] 0.669 | [21] 0.667 | [23] 0.61 | [25] 0.528 | [27] 0.472 | [28] 0.424
inactive: [1] 0.934 | [2] 0.938 | S. cerevisiae deletion strains, locus YCL061C, strain MRC1, hits give low values 0.916 | [5] 0.957 | [7] 0.938 | [8] 0.963 | [10] 0.979 | [30] 0.959 | [11] 0.983 | [15] 0.986 | [19] 0.979 | [20] 0.964 | [22] 0.982 | [24] 0.992 | [26] 0.98

Reference: PubChem BioAssay AID1159580 (chemical genetic matrix, 2015)
